# Assays:
# Assay in all cases: SPOT peptide array binding signal intensity (averaged, normalized) (arbitrary units (background-subtracted, floor 0; scale differs between SH3 domains)); higher = stronger binding of the SH3 domain to the peptide
# [1] = target: CaNbp2
# Procedure, shortened: (§1)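 Detection of bound protein relied on anti-GST antibody, an HRP anti-mouse secondary and luminol, with imaging and quantification in Genespotter. The bound protein was GST-fused SH3 domains from four yeast species, incubated at 10 μg/ml overnight at 4°C in TBS-based blocking buffer on cellulose membranes carrying synthetic 15-mer peptides with cysteines replaced by serines. Binding signal is normalized, background-subtracted spot intensity averaged over replicates, in arbitrary units that differ between domains.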
# [2] = target: CaRvs167
# Procedure, shortened: as §1
# [3] = target: CaRvs167-3
# Procedure, shortened: as §1
# [4] = target: CaSho1
# Procedure, shortened: as §1
# [5] = target: CaSla1-D1-D2
# Procedure, shortened: as §1
# [6] = target: CaSla1-D3
# Procedure, shortened: as §1
# [7] = target: ScAbp1
# Procedure, shortened: as §1
# [8] = target: ScBbc1
# Procedure, shortened: as §1
# [9] = target: ScBem1-D1
# Procedure, shortened: as §1
# [10] = target: ScBzz1-D1
# Procedure, shortened: as §1
# [11] = target: ScBzz1-D2
# Procedure, shortened: as §1
# [12] = target: ScCyk3
# Procedure, shortened: as §1
# [13] = target: ScFus1
# Procedure, shortened: as §1
# [14] = target: ScHof1
# Procedure, shortened: as §1
# [15] = target: ScHse1
# Procedure, shortened: as §1
# [16] = target: ScLsb1
# Procedure, shortened: as §1
# [17] = target: ScLsb2
# Procedure, shortened: as §1
# [18] = target: ScLsb3
# Procedure, shortened: as §1
# [19] = target: ScLsb4
# Procedure, shortened: as §1
# [20] = target: ScMyo3
# Procedure, shortened: as §1
# [21] = target: ScMyo5
# Procedure, shortened: as §1
# [22] = target: ScNbp2
# Procedure, shortened: as §1
# [23] = target: ScPex13
# Procedure, shortened: as §1
# [24] = target: ScRvs167
# Procedure, shortened: as §1
# [25] = target: ScSho1
# Procedure, shortened: as §1
# [26] = target: ScSla1-D1-D2
# Procedure, shortened: as §1
# [27] = target: ScSla1-D3
# Procedure, shortened: as §1
# [28] = target: SpAbp1-D1
# Procedure, shortened: as §1
# [29] = target: SpBbc1
# Procedure, shortened: as §1
# [30] = target: SpBzz1-D1
# Procedure, shortened: as §1
# [31] = target: SpBzz1-D2
# Procedure, shortened: as §1
# [32] = target: SpCyk3
# Procedure, shortened: as §1
# [33] = target: SpHof1
# Procedure, shortened: as §1
# [34] = target: SpHof1-2
# Procedure, shortened: as §1
# [35] = target: SpHof1-3
# Procedure, shortened: as §1
# [36] = target: SpHse1
# Procedure, shortened: as §1
# [37] = target: SpLsb1
# Procedure, shortened: as §1
# [38] = target: SpLsb4
# Procedure, shortened: as §1
# [39] = target: SpMyo1
# Procedure, shortened: as §1
# [40] = target: SpNbp2
# Procedure, shortened: as §1
# [41] = target: SpPex13
# Procedure, shortened: as §1
# [42] = target: SpRvs167
# Procedure, shortened: as §1
# [43] = target: SpSla1-D1-D2
# Procedure, shortened: as §1
# [44] = target: SpSla1-D3
# Procedure, shortened: as §1
# [45] = target: AgAbp1
# Procedure, shortened: as §1
# [46] = target: AgBbc1
# Procedure, shortened: as §1
# [47] = target: AgBem1-D1
# Procedure, shortened: as §1
# [48] = target: AgBzz1-D1
# Procedure, shortened: as §1
# [49] = target: AgBzz1-D2
# Procedure, shortened: as §1
# [50] = target: AgCyk3
# Procedure, shortened: as §1
# [51] = target: AgFus1
# Procedure, shortened: as §1
# [52] = target: AgHof1
# Procedure, shortened: as §1
# [53] = target: AgHse1
# Procedure, shortened: as §1
# [54] = target: AgLsb1
# Procedure, shortened: as §1
# [55] = target: AgLsb4
# Procedure, shortened: as §1
# [56] = target: AgMyo5
# Procedure, shortened: as §1
# [57] = target: AgNbp2
# Procedure, shortened: as §1
# [58] = target: AgRvs167
# Procedure, shortened: as §1
# [59] = target: AgSho1
# Procedure, shortened: as §1
# [60] = target: AgSla1-D1-D2
# Procedure, shortened: as §1
# [61] = target: AgSla1-D3
# Procedure, shortened: as §1
# [62] = target: CaAbp1-D1
# Procedure, shortened: as §1
# [63] = target: CaAbp1-D2
# Procedure, shortened: as §1
# [64] = target: CaBbc1
# Procedure, shortened: as §1
# [65] = target: CaBem1-D1
# Procedure, shortened: as §1
# [66] = target: CaBzz1-D1
# Procedure, shortened: as §1
# [67] = target: CaBzz1-D2
# Procedure, shortened: as §1
# [68] = target: CaCyk3
# Procedure, shortened: as §1
# [69] = target: CaFus1
# Procedure, shortened: as §1
# [70] = target: CaHof1
# Procedure, shortened: as §1
# [71] = target: CaHse1
# Procedure, shortened: as §1
# [72] = target: CaLsb1
# Procedure, shortened: as §1
# [73] = target: CaLsb4
# Procedure, shortened: as §1
# [74] = target: CaMyo5
# Procedure, shortened: as §1
binder,measurement,setting,value
DFTLPPPPPPPGLDE,SPOT peptide array binding signal intensity,[1],20
same,SPOT peptide array binding signal intensity,[2],≤ 0
same,SPOT peptide array binding signal intensity,[3],≤ 0
same,SPOT peptide array binding signal intensity,[4],≤ 0
same,SPOT peptide array binding signal intensity,[5],≤ 0
same,SPOT peptide array binding signal intensity,[6],≤ 0
same,SPOT peptide array binding signal intensity,[7],≤ 0
same,SPOT peptide array binding signal intensity,[8],≤ 0
same,SPOT peptide array binding signal intensity,[9],≤ 0
same,SPOT peptide array binding signal intensity,[10],≤ 0
same,SPOT peptide array binding signal intensity,[11],1
same,SPOT peptide array binding signal intensity,[12],0.5
same,SPOT peptide array binding signal intensity,[13],3
same,SPOT peptide array binding signal intensity,[14],14.8
same,SPOT peptide array binding signal intensity,[15],≤ 0
same,SPOT peptide array binding signal intensity,[16],≤ 0
same,SPOT peptide array binding signal intensity,[17],3.5
same,SPOT peptide array binding signal intensity,[18],≤ 0
same,SPOT peptide array binding signal intensity,[19],≤ 0
same,SPOT peptide array binding signal intensity,[20],2030
same,SPOT peptide array binding signal intensity,[21],1990
same,SPOT peptide array binding signal intensity,[22],18
same,SPOT peptide array binding signal intensity,[23],≤ 0
same,SPOT peptide array binding signal intensity,[24],3.33
same,SPOT peptide array binding signal intensity,[25],≤ 0
same,SPOT peptide array binding signal intensity,[26],≤ 0
same,SPOT peptide array binding signal intensity,[27],≤ 0
same,SPOT peptide array binding signal intensity,[28],≤ 0
same,SPOT peptide array binding signal intensity,[29],≤ 0
same,SPOT peptide array binding signal intensity,[30],1300
same,SPOT peptide array binding signal intensity,[31],2.5
same,SPOT peptide array binding signal intensity,[32],≤ 0
same,SPOT peptide array binding signal intensity,[33],2
same,SPOT peptide array binding signal intensity,[34],2.5
same,SPOT peptide array binding signal intensity,[35],1.5
same,SPOT peptide array binding signal intensity,[36],≤ 0
same,SPOT peptide array binding signal intensity,[37],≤ 0
same,SPOT peptide array binding signal intensity,[38],≤ 0
same,SPOT peptide array binding signal intensity,[39],1210
same,SPOT peptide array binding signal intensity,[40],9
same,SPOT peptide array binding signal intensity,[41],≤ 0
same,SPOT peptide array binding signal intensity,[42],≤ 0
same,SPOT peptide array binding signal intensity,[43],≤ 0
same,SPOT peptide array binding signal intensity,[44],≤ 0
ITHRLRISIPGITGR,SPOT peptide array binding signal intensity,[45],4.5
same,SPOT peptide array binding signal intensity,[46],199
same,SPOT peptide array binding signal intensity,[47],314
same,SPOT peptide array binding signal intensity,[48],121
same,SPOT peptide array binding signal intensity,[49],236
same,SPOT peptide array binding signal intensity,[50],10
same,SPOT peptide array binding signal intensity,[51],1770
same,SPOT peptide array binding signal intensity,[52],112
same,SPOT peptide array binding signal intensity,[53],580
same,SPOT peptide array binding signal intensity,[54],54.5
same,SPOT peptide array binding signal intensity,[55],687
same,SPOT peptide array binding signal intensity,[56],≤ 0
same,SPOT peptide array binding signal intensity,[57],101
same,SPOT peptide array binding signal intensity,[58],16.7
same,SPOT peptide array binding signal intensity,[59],329
same,SPOT peptide array binding signal intensity,[60],116
same,SPOT peptide array binding signal intensity,[61],6
same,SPOT peptide array binding signal intensity,[62],111
same,SPOT peptide array binding signal intensity,[63],39
same,SPOT peptide array binding signal intensity,[64],306
same,SPOT peptide array binding signal intensity,[65],84
same,SPOT peptide array binding signal intensity,[66],362
same,SPOT peptide array binding signal intensity,[67],226
same,SPOT peptide array binding signal intensity,[68],37.5
same,SPOT peptide array binding signal intensity,[69],2510
same,SPOT peptide array binding signal intensity,[70],1.75
same,SPOT peptide array binding signal intensity,[71],62.5
same,SPOT peptide array binding signal intensity,[72],5
same,SPOT peptide array binding signal intensity,[73],141
same,SPOT peptide array binding signal intensity,[74],20.8
same,SPOT peptide array binding signal intensity,[1],454
same,SPOT peptide array binding signal intensity,[2],636
same,SPOT peptide array binding signal intensity,[3],2400
same,SPOT peptide array binding signal intensity,[4],855
same,SPOT peptide array binding signal intensity,[5],28
same,SPOT peptide array binding signal intensity,[6],454
same,SPOT peptide array binding signal intensity,[7],23
same,SPOT peptide array binding signal intensity,[8],16.8
same,SPOT peptide array binding signal intensity,[9],44.5
same,SPOT peptide array binding signal intensity,[10],100
same,SPOT peptide array binding signal intensity,[11],442
same,SPOT peptide array binding signal intensity,[12],72
same,SPOT peptide array binding signal intensity,[13],2080
same,SPOT peptide array binding signal intensity,[14],2
same,SPOT peptide array binding signal intensity,[15],2140
same,SPOT peptide array binding signal intensity,[16],33.5
same,SPOT peptide array binding signal intensity,[17],22
same,SPOT peptide array binding signal intensity,[18],282
same,SPOT peptide array binding signal intensity,[19],20
same,SPOT peptide array binding signal intensity,[20],≤ 0
same,SPOT peptide array binding signal intensity,[21],1.5
same,SPOT peptide array binding signal intensity,[22],397
same,SPOT peptide array binding signal intensity,[23],50.2
same,SPOT peptide array binding signal intensity,[24],163
same,SPOT peptide array binding signal intensity,[25],2380
same,SPOT peptide array binding signal intensity,[26],267
same,SPOT peptide array binding signal intensity,[27],69
same,SPOT peptide array binding signal intensity,[28],91.5
same,SPOT peptide array binding signal intensity,[29],57.2
same,SPOT peptide array binding signal intensity,[30],486

# Source: the supplement of paper PMC4466140
